Assay outcomes (PubChem)
Shown are actives, neighbours in structure and some others; about 12% of the full set was active somewhere.
JMJD2A Tudor = blocks the human JMJD2A Tudor domain | O75164 | AlphaScreen JMJD2A-Tudor / H3K4me3 peptide binding | Potency, µM (series often up to 114 µM), for inactives: top-dose activity change, negative = inhibition, actives largely listed as inhibitors | actives 4.4% (n = 390,000) | AID 504339; further: on the % scale 0 is the no-effect control and ±100 the full control effect; nearly all actives have a fitted effect of over 50% in size
BAZ2B block = blocks human BAZ2B. Potency, µM (titrated, usually from 114 µM), for the others: at the highest dose activity change, negative = inhibition, most hits filed as inhibitors. actives 4.4% (n = 360,000). AID 504333. Q9UIF8. AlphaScreen BAZ2B-H3K14Ac peptide displacement; further: on the % scale 0 is the no-effect control and ±100 the full control effect; nearly all actives have a fitted effect of over 60% in size
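AlphaScreen displacement of biotin-H3(5-23)K14Ac peptide (50 nM final) from BAZ2B (50 nM final) in PBS pH 7.4, 0.01% Tween-20; complex preformed 30 min RT, then compounds (top 110 uM) 30 min RT, beads 20 min dark.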
Sfp PPTase inh = Sfp phosphopantetheinyl transferase inhibition. Q9F4F7. Biochemical Sfp PPTase activity, qHTS. Potency, µM, for inactives: largest response in the series, negative = inhibition, usual class: inhibitors. actives 3.5% (n = 310,000). AID 1490;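 further: the enzyme is Sfp with the accession as filed and its product quenches rhodamine fluorescence; 0% = enzyme reaction without inhibitor and -100% = no enzyme wells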
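Reaction rates are the 30-min fluorescence difference (ex 525, em 598 nm) in wells containing 15 nM Sfp, 5 uM rhodamine-CoA and 12.5 uM BHQ-2-YbbR at pH 7.6 with 10 mM MgCl2.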
G9a block = G9a (human) methyltransferase inhibition | G9a H3K9 monomethylation, AlphaScreen, 2 h | Potency, µM (top dose mostly 102 µM), without a hit: at the highest dose activity, negative = inhibition, usual class: inhibitors | actives 8.8% (n = 350,000) | AID 504332; further: on the % scale 0 is the no-effect control and ±100 the full control effect; nearly all actives have a fitted effect of over 75% in size
Target sequence (Q96KQ7 913-1193 limits assumed): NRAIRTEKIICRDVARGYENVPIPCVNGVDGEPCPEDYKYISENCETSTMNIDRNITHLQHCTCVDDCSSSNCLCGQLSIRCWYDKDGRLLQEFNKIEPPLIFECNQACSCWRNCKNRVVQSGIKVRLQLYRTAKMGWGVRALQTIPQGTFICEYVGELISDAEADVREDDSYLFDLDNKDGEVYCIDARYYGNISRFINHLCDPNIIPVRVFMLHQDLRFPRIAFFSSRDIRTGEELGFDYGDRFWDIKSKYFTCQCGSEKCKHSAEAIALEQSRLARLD
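Readings reflect AlphaScreen signal from monomethyl-H3K9 antibody detection. HMT at 20 nM; substrate b-H3K9 500 nM; cofactor SAM 20 uM; 2 h RT reaction; compounds tested as titrations in qHTS with 15 min preincubation.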
HP1b chromo inh = inhibitors of HP1-beta chromodomain binding to methylated histone tails; P83916; AlphaScreen HP1-beta / biotin-H3K9me3 peptide binding; Potency, µM (doses to about 114 µM), inactives show at the highest dose activity change, negative = inhibition, hits mostly inhibitors; actives 0.56% (n = 390,000); AID 540317; further: nearly all actives have a fitted effect of over 70% in size
Target sequence (P83916 whole entry, looked up): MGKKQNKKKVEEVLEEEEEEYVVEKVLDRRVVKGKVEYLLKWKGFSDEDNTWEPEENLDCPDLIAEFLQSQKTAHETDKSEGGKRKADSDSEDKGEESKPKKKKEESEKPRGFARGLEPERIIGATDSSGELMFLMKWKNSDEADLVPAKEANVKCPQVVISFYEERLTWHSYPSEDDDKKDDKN
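Compound inhibition of the preformed complex between 50 nM HP1-beta and 50 nM biotinylated H3K9me3 peptide was read by AlphaScreen. Buffer was PBS pH 7.4 with 0.01% Tween-20. Incubations ran 30 min at room temperature, with 10 ug/mL donor/acceptor beads.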
* marks the source's active call; other numbers are inactive results; ? = inconclusive; · = no result given; [ ] = remark or other dose. The call rests on the fitted dose curve; in most records, active means well fitted curve in the direction sought with a large enough effect; inconclusive means small, poorly fitted or top-dose-only effect, or another doubt; inactive means no such curve, though single readings can be large; an effect the other way counts as inactive or inconclusive. Potency means the concentration at half of the fitted maximal effect.

SMILES	JMJD2A Tudor	BAZ2B block	Sfp PPTase inh	G9a block	HP1b chromo inh
CCN(CC(=O)Nc1cc(Cl)ccc1Cl)C(=O)c1ccc(-n2cccn2)cc1	-5%	10%	·	16%[2.33 µM]	51%
CCOC(=O)N1CCC(NCCNC(=O)c2cccs2)CC1	1.8µM*	79µM*	-20%	?	?
COc1ccc(Br)c2oc(SC)cc(=O)c12	-10%	?	13%	40µM*	32%
CC(=O)N1N=C(c2ccco2)CC1c1cccs1 (configuration not stated)	-13%	14%	?	?	22%
Cc1ccc2cc(NC(=O)c3ccc(C(C)(C)C)cc3)ccc2n1	-24%	-18%	79µM*	17%	25%
Cc1nn(CC(=O)Nc2cccc(C(F)(F)F)c2)c(=O)c2cccn12	?	-4%	18%	?	1%
NC(=O)C1CCN(c2nc(-c3ccccc3C(F)(F)F)cs2)CC1	79µM*	-37%	·	-10%[12.7 µM]	11%
Oc1nc(-c2ccc(Cl)cc2)n2ccncc12	?	79µM*	8%	14µM*	37%
COc1cccc(/C=N/NC(=O)c2ccc(=O)n(C)c2)c1O	56µM*	?	14%	16%[59 µM]	17%
Oc1c(C=Nc2ccccc2)sc2ccccc12	-30%	-11%	20%	-6%	-6%
CC(C)c1ccc(NC(=O)CCS(=O)(=O)c2ccc(Br)s2)cc1	-12%	0%	·	?	15%
C/C(CC1CC(C)OC1=O)=N\NC(N)=S (configuration not stated)	?	?	25µM*	35µM*	-12%
CCn1c(SCC(=O)c2ccc(O)c(O)c2)nnc1-c1ccccc1	?	?	-18%	14µM*	10%
NN1C(=O)c2cccc3c(C(=O)O)ccc(c23)C1=O	-16%	-8%	6%	-11%[59 µM]	18%
Cc1ccccc1OCC(=O)NNC=O	-5%[57.1 µM]	9%	21%	-24%	26%
O=C(Nc1cccc(S(=O)(=O)N2CCCCC2)c1)Nc1ccc(Cl)cc1Cl	-25%	-13%	6%	21%[59 µM]	34%
CCC(=O)c1ccc(OCC(=O)OCC(=O)N2c3ccccc3NC(=O)C2(C)C)cc1	-15%	-20%	·	-22%[59 µM]	33%
O=C(CC1=NC2(CCCC2)Cc2ccccc21)N1CCOCC1	?	50µM*	-18%	?	-2%
COc1ccc(N2CC(NC(=O)c3ccc4c(c3)OCO4)CC2=O)cc1 (configuration not stated)	-15%	-3%	·	-23%[59 µM]	24%
O=C(NC(=S)N1CCCCC1CO)c1cccs1 (configuration not stated)	2.8µM*	·	·	·	-32%
CCCCc1nc2sc3c(=O)n(N)cnc3c2c2c1CCCC2	-13%	7%	36%	7%[59 µM]	25%
NC(=S)N/N=C/c1ccc(-n2nncc2-c2ccc(Cl)cc2)cc1	?	?	-2%	45µM*	-9%
Clc1ccc(SCNc2ccccc2Cl)cc1	73%	47%	45µM*	31%	106%
CC(=O)N1CCc2cc(S(=O)(=O)N3CCN(S(=O)(=O)c4c(F)cccc4F)CC3)ccc21	-18%	·	·	·	·
CCOc1ccc(NC(=O)CSc2ncc3c(n2)-c2ccccc2N(C)S3(=O)=O)cc1	0%	-1%	·	-4%[59 µM]	24%
SMILES	JMJD2A Tudor	BAZ2B block	Sfp PPTase inh	G9a block	HP1b chromo inh
CN(C)c1ccc(S(=O)(=O)N2CCCCC2)cc1NC(=O)CN1C(=O)NC2(CCCC2)C1=O	-17%	10%	·	14µM*	21%
c1ccc(-c2cnc(-c3ccccn3)nn2)cc1	14µM*	·	·	·	27%
CCCCn1c(SCC(=O)OCC)nc2c(sc(=S)n2-c2ccccc2OC)c1=O	-27%	-12%	-3%	-5%	18%
COc1ccc(S(=O)(=O)N2CCCCC2)cc1NC(=O)CCc1nc2ccccc2c(=O)[nH]1	-12%	-20%	·	?	10%
Cn1c(-c2ccc(-c3ccccc3)cc2)c[nH]c1=S	?	-34%	-23%	14µM*	-4%
CCC(=O)NC(=S)NNC(=O)c1ccc(OC)cc1	22µM*	4%	56µM*	22µM*	32%
COc1ccc(CCNC(=O)CNCC2CCCO2)cc1OC (configuration not stated)	3.5µM*	?	63µM*	8.9µM*	?
O=C(NCc1ccncc1)C(=O)NCc1ccncc1	-6%	-11%	13%	16%	33%
Cc1ccc(C)c(N(CC(=O)NCCSCc2ccco2)S(C)(=O)=O)c1	-35%	?	20µM*	?	13%
COc1ccc(N(C(=O)c2snc(C(N)=O)c2N)C(C(=O)NCc2ccccc2)c2ccc(O)cc2)cc1 (configuration not stated)	-24%	-6%	1%	-1%	5%
CCOc1ccc(CNC(=O)C2Cc3cc(S(=O)(=O)N4CCCCCC4)ccc3N2C(C)=O)cc1 (configuration not stated)	-15%	?	·	?	28%
Cc1cc(C)c(S(=O)(=O)Nc2ccc3oc4c(c3c2)CCCC4)cc1C	?	-29%	·	?	17%
CCc1nnc(NS(=O)(=O)c2ccc(N/C=C\C(=O)c3cccc(OC)c3)cc2)s1	-13%	-38%	16%	50µM*	29%
Cc1ccc(-n2c(=O)c3c(cnn3C)n(Cc3ccc(Cl)cc3)c2=O)cc1	-15%	18%	·	17%[59 µM]	78%
O=C(O)c1cc2ccc3ccccc3c2[nH]1	-12%	-10%	?	?	24%
N#C/C(=C/c1ccc(OCc2ccc(C(=O)O)cc2)c(Br)c1)c1cccc(F)c1	56µM*	?	-10%	-51%	5%
COc1ccc(O)c(/C=c2/sc3nc4cc(C)c(C)cc4n3c2=O)c1	?	-8%	8.9µM*	2.5µM*	?
N#CCCN1CCN(C(=S)c2ccc(-c3cc(Cl)ccc3Cl)o2)CC1	40µM*	?	-14%	18µM*	?
O=C(CCc1ccccc1)N1CCN(c2ccccc2F)CC1	-12%	-20%	20%	3%	35%
COc1ccc(N2CCN(C(c3ccc4ncccc4c3)c3nnnn3C(C)(C)C)CC2)cc1 (configuration not stated)	?	35µM*	1%	?	-12%
CSc1cccc(NC(=O)c2cccc(N3CCCS3(=O)=O)c2)c1	-17%	-15%	·	-15%[59 µM]	30%
Cc1ccc(O)c(N=NC2=C(O)CC(C)(C)CC2=O)c1	56µM*	32µM*	-3%	?	-33%
COc1ccc(Nc2nnc(SCc3cc(=O)n4ccsc4n3)s2)cc1	22µM*	-2%[57.1 µM]	56µM*	4µM*	-2%
